Tau fibril FP: inhibitors of human tau fibril formation; P10636; K18 P301L tau heparin fibrillization, Alexa594 FP, 6 h; Potency, µM (top dose mostly 57.7 µM), inactives show top-dose activity, negative = inhibition, actives largely listed as inhibitors; 280,000 tested, 0.39% active; further: potency means the concentration at half of the fitted maximal effect; nearly all actives have a fitted effect of over 55% in size
Target sequence (P10636 561-689 P618L limits assumed): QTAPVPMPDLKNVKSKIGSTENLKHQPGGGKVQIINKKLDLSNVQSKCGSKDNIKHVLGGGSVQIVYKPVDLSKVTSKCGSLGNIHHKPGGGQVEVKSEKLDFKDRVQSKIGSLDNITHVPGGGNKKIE
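Recombinant K18 P301L […], labeled with Alexa 594 at 0.24 uM over 15 uM unlabeled; heparin inducer 20 uM final; 37 C, 6 hr; FP endpoint.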
Tau ThT inhib: tau fibrillization inhibition (ThT binding). P10636. recombinant tau K18 P301L, heparin-induced fibrillization, ThT fluorescence. Potency, µM (titrated, usually from 57.4 µM), for inactives: at the top dose activity, negative = inhibition, actives largely listed as inhibitors. 270,000 tested, 2.1% active. AID 1460; further: potency means the concentration at half of the fitted maximal effect; nearly all actives have a fitted effect of over 55% in size
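Aggregation was driven by heparin (20 uM final) acting on recombinant tau […] bearing P301L in 100 mM sodium acetate pH 7; fibrils were detected with Thioflavin T.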
FBPA coupling cs: coupling enzyme interference in Giardia aldolase counter-screen; coupling enzyme system counterscreen, AmpLite Red fluorescence; activity change, negative = inhibition, % at 58.2 µM, hits read low; 290,000 tested, 0.67% active; AID 2472; in the data active means activity change below about -30%
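Compounds tested against the coupling enzymes alone at 57.5 uM final; readout was AmpLite Red fluorescence (525/598 nm) after 20 min at RT.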
Tau fluor cs: counter-screen for tau fibril formation inhibitors. tau K18 P301L (four-repeat tau fragment) Alexa594 fluorescence, heparin fibrillization. Potency, µM (titrated, usually from 57.7 µM), for the others: top-dose activity change, negative = decrease. 280,000 tested, 0.93% active; further: potency means the concentration at half of the fitted maximal effect; nearly all actives have a fitted effect of over 55% in size
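Human K18 P301L tau (15 uM unlabeled plus 0.24 uM Alexa 594-labeled, final) in 100 mM sodium acetate pH 7 was mixed with compound and 20 uM heparin and incubated 6 hr at 37 C.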
USP1 inh: USP1/UAF1 (human) deubiquitinase inhibition; O94782; recombinant USP1/UAF1, Ub-Rhodamine cleavage fluorescence; Potency, µM (top dose mostly 57.1 µM), inactives show at the top dose activity change, negative = inhibition, actives largely listed as inhibitors; 390,000 tested, 0.23% active; AID 743255; further: potency means the concentration at half of the fitted maximal effect; nearly all actives have a fitted effect of over 60% in size
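USP1/UAF1 complex (1 nM) preincubated 15 min at room temperature with compound, then Ub-Rho substrate (150 nM final) added. Kinetic fluorescence at 480/540 nm over 6 reads at 60 s intervals; 50 mM HEPES pH 7.8, 0.5 mM EDTA, 0.1 mg/ml BSA, 1 mM TCEP, 0.01% Tween-20.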
An asterisk follows results filed as active; ? = inconclusive; . = no result given; [ ] = remark or other dose. Sampled rows, rich in hits. Any-hit rate of the full collection: about 2.3%. Unless noted, the call rests on the fitted dose curve; in most records, active means well fitted curve in the direction sought with a large enough effect; inconclusive means small, poorly fitted or top-dose-only effect, or another doubt; inactive means no such curve, though single readings can be large; an effect the other way counts as inactive or inconclusive. On the % scale 0 is the no-effect control and ±100 the full control effect.

SMILES	Tau fibril FP	Tau ThT inhib	FBPA coupling cs	Tau fluor cs	USP1 inh
O=C(Nc1ccc(N2CCCCC2)cc1)c1ccc([N+](=O)[O-])o1	.	.	-1.8	.	-20.8%
Cc1ccc2nc(-c3ccc(Br)o3)oc(=O)c2c1	0.2%	-13.7%	-2.8	-1.8%	-20.0%
Cc1[nH]c2ccccc2c1/C=N/NC(=O)c1cc(-c2cccs2)[nH]n1	?	5.62µM*	-6.1	12.6µM*[quencher]	-3.2%
O=C(N/N=C/c1c(O)n(Cc2ccccc2)c(=O)c2ccccc12)c1cccnc1	3.8%	?	-15.7	?	25.1µM*
CCC(=O)N(C)/C=C1\Sc2ccccc2C1=O	17.3%	?	.	1.0%	-13.3%
O=c1c(N2CCN(c3cccc(Cl)c3)CC2)csc2ccc(Cl)cc12	-5.0%	8.91µM*	.	-29.3%	-25.2%
Cc1cc(Nc2cccc(F)c2)nc(-c2ccccc2O)n1	11.2µM*	-8.7%	-2.7	?	-8.6%
CCCCN1C(=O)C2Cc3c([nH]c4ccccc34)CN2C1=S (configuration not stated)	7.7%	?	-7.2	?	25.1µM*
COc1ccc(C2=CSC3=NNC4(CCCCC4)NN23)cc1	0.2%	22.4µM*	2.5	-26.2%	-13.1%
COc1ccccc1NC(=O)CN(Cc1ccco1)C(=O)c1cncc(Br)c1	-3.1%	-14.6%	-30.5*	-11.2%	-14.9%
Cc1cccc(NC(=O)CSc2nc3c([nH]c4ccccc43)c(=O)n2-c2ccc(F)cc2)c1C	-12.3%	-1.2%	.	-15.9%	13.1%
CCOC(=O)C(NC(=O)CC)(N1CCc2ccccc2C1)C(F)(F)F (configuration not stated)	?	22.4µM*	2.6	-15.6%	-20.5%
O=c1c2c(nc3c(-c4ccc(Cl)cc4)c[nH]n13)CCCC2	2.7%	?	-0.8	-23.3%	-24.0%
Cc1noc(C)c1C(=O)N1CCC[C@@]2(CCN(c3cccc(-c4ccccc4)c3)C2)C1	.	.	-3.5	.	.
Cc1ccc(-c2ccc(/C=C3\SC(N4CCOCC4)=NC3=O)o2)cc1	-5.4%	12.6µM*	-5.4	?	-13.2%
CCS(=O)(=O)C1=NN2C(=N)/C(=C\c3ccc(SCc4ccco4)o3)C(=O)N=C2S1	-21.2%	14.1µM*	4.8	?	?
Cc1[nH]c2ccccc2c1SCCNC(=O)c1ccc(S(=O)(=O)N2CCCC2)cc1	6.5%	-14.7%	-1.7	15.8µM*[quencher]	-26.0%
O=C(COc1ccccc1)Nc1cccc(-c2nn[nH]n2)c1	.	.	.	.	-22.4%
CCCn1c(O)c(CN2CCCCC2)c(C)c(C#N)c1=O	?	?	-39.7*	-19.2%	-24.6%
CSc1ccc(C2c3c(oc4ccc(F)cc4c3=O)C(=O)N2c2ccc(C)cn2)cc1 (configuration not stated)	-9.2%	-10.1%	.	-15.1%	-18.8%
Cc1nc2cnc(N3CCN(C)CC3)nc2n(C)c1=O	.	.	-1.3	.	.
CCOC(=O)c1sc(Nc2nc3cc4c(cc3s2)OCO4)cc1C	-2.3%	?	-1.1	4.47µM*[quencher]	-21.5%
CCc1ccc2oc(-c3cc(N)ccc3Cl)nc2c1	10.3%	?	-2.2	14.1µM*[quencher]	-6.2%
CCCCSc1nnc2c(n1)OC(C(=O)c1ccccc1)Nc1ccccc1-2 (configuration not stated)	?	31.6µM*	1.7	?	.
COc1ccc(NS(=O)(=O)c2cc(NC(=O)c3cccs3)ccc2N2CCCC2)cc1	?	-12.4%	-0.9	15.8µM*[quencher]	-13.0%
Cc1cc(C)c(C(=O)COc2cccnc2[N+](=O)[O-])cc1C	?	14.1µM*	-16.9	?	-17.7%
Cn1nc(-c2ccccc2)cc1NC(=O)Nc1ccc(C(C)(C)C)cc1	28.2µM*	-0.3%	-5.5	12.6µM*[quencher]	-15.2%
COc1cc(CNCc2ccncc2)cc(Br)c1OCc1ccccc1F	-1.9%	-2.0%	2.1	-10.8%	-6.1%
CCNc1ccccc(C(=O)/C=C/c2ccc3c(c2)OCO3)c1=O	?	14.1µM*	-27.1	?	-24.7%

Compound activity as filed in PubChem BioAssay.
